From PubChem BioAssay AID463173 (ICCB-Longwood Screening Facility, Harvard Medical School, 2010)
About 4,300 (8.3%) of roughly 52,000 compounds were called active. No stated cut-off is given here; in the data, active means survival mostly below about 52% (no sharp cut-off); inactive means mostly above about 56%. What follows is part of a selection rich in actives, with near analogues and random picks from the rest.

test system: DeltatarO mutant; assay: growth inhibition of S. aureus wild type versus tarO mutant, primary screen, teichoic acid synthesis inhibitors, RN4220, OD600 (AID 463173); details: OD600, 18 h, hits give low values, screened at 18.75 µg/mL (by protocol)

SMILES | survival
COC(=O)c1ccc(NC(=O)c2cc(=O)c3ccc(C)cc3o2)cc1 | 96% (inactive)
Cc1cc(C)c(O)c(N)c1 | 39% (active)
CCCN(C(=O)c1cc2c(=O)oc3ccccc3c2s1)c1ccccc1C | 54% (inactive)
O=C(COc1ccccc1[N+](=O)[O-])Nc1cc(-c2nc3cc(Cl)ccc3o2)ccc1Cl | 66% (inactive)
Cc1cc(C)c(NC(=O)Cn2c(=O)oc3cc(S(=O)(=O)N4CCCCCC4)ccc32)c(C)c1 | 83% (inactive)
CCOCCCn1c(SCC(=O)Nc2ccccc2CC)nc2ccccc2c1=O | 80% (inactive)
CCS(=O)(=O)c1ncc(N(Cc2ccco2)Cc2ccccc2F)c(C(=O)Nc2cccc(Cl)c2)n1 | 60% (inactive)
Cc1oc(CC(C)C)cc1C(=O)O | 104% (inactive)
CCOc1ccc(C(=O)Nc2ccc3oc(-c4ccc(Br)cc4)nc3c2)cc1 | 68% (inactive)
Cc1ccc(Sc2ccc(N3CCC(C(=O)Nc4ccc(Cl)cc4)CC3)nn2)cc1 | 72% (inactive)
O=C(c1cc2ccc3cccnc3c2[nH]1)N1CCCCC1 | 69% (inactive)
COc1ccc(NC(=O)CSc2nnc(-c3cccs3)o2)cc1 | 54% (inactive)
COc1ccc(C)cc1NC(=O)c1cc(S(=O)(=O)N2CCC(C)CC2)ccc1F | 98% (inactive)
CCc1ccc(NC(=O)Cn2c(=O)n(CCC(=O)NCc3ccc4c(c3)OCO4)c(=O)c3ccccc32)cc1 | 91% (inactive)
CCOC(=O)c1cnn(Cc2ccccc2)c1N | 79% (inactive)
CC1Cc2ccccc2N1S(=O)(=O)c1nnc(NC(=O)c2cccc(F)c2)s1 (centres undefined) | 6% (active)
Cc1cccc(-c2nc(Cn3c(=O)cc(-c4ccccc4)c4c(C)nn(C)c43)c(C)o2)c1 | -5% (active)
CCCc1cc(N2CCN(c3ccc(OC)cc3)CC2)n2cnnc2n1 | 71% (inactive)
COc1ccccc1N1CCN(C(=O)c2cnn(-c3ccc(F)cc3F)c2C2CCNCC2)CC1 | 32% (active)
COc1ccc(C(C(=O)NCc2ccccc2)N(C(=O)Cn2nnc3ccccc32)c2cccc(OC)c2)cc1 (centres undefined) | 50% (inactive)
Cc1ccc(S(=O)(=O)CCC(=O)N2CCN(c3nc4c(C)c(C)ccc4s3)CC2)cc1 | 92% (inactive)
Cc1cc(NC(=O)CCS(=O)(=O)c2cc(Br)cc3c2N(C(=O)C2CC2)CC3)ccc1Br | 83% (inactive)
COc1cccc(CNC(=O)Cc2c(C(=O)O)c(C)cn2C)c1 | 8% (active)
COc1ccccc1-c1nnc2n(CCc3ccccc3)c(=O)c3ccccc3n12 | 69% (inactive)
